Sampled rows, rich in hits. Any-hit rate of the full collection: about 8.5%.
ALDH1A1 inh: blocks purified human ALDH1A1 activity; 220,000 compounds, 7.3% hits; AID 1030; Purified ALDH1A1, NADH fluorescence, propionaldehyde substrate; Potency, µM (series often up to 75.3 µM), for inactives: top-dose activity, negative = inhibition, actives largely listed as inhibitors; P00352;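 also: potency is read from the fitted curve at half-maximal effect; plate controls were no enzyme wells and a reference inhibitor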
Target sequence (P00352 whole entry, looked up): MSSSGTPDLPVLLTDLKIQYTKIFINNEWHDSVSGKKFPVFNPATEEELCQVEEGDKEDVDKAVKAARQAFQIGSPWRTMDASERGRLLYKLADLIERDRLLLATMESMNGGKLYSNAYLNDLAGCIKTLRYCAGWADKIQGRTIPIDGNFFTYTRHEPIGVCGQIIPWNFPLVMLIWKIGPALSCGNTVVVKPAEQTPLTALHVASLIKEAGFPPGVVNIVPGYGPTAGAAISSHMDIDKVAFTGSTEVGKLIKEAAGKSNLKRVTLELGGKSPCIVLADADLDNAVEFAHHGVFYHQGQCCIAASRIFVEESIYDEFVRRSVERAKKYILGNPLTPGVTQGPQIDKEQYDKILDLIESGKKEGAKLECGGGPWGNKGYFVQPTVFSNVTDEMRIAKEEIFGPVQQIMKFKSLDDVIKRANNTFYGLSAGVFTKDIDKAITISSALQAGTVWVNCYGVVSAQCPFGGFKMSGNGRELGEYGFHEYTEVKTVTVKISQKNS
RGS12 GoLoco inh: inhibitors of human Gai1-RGS12 GoLoco interaction (red fluorophore) | 230,000 compounds, 0.44% hits | Potency, µM (highest dose often 61.6 µM), without a hit: at the top dose activity, negative = inhibition, most hits filed as inhibitors | Gai1:RGS12 GoLoco peptide FP, rhodamine, 10 min; active = well fitted inhibition curve with a large enough effect, not every such curve was filed as active; inactive = no such curve, though single readings can be large or run the other way; also: potency is read from the fitted curve at half-maximal effect; nearly all actives have a fitted effect of over 30% in size
Sfp PPTase inh: blocks B. subtilis Sfp PPTase activity | Biochemical Sfp PPTase activity, qHTS | Potency, µM, without a hit: largest response in the series, negative = inhibition, most hits filed as inhibitors | 310,000 compounds, 3.5% hits | AID 1490; active = well fitted curve in the direction sought with a large enough effect; inconclusive = small, poorly fitted or top-dose-only effect, or another doubt; inactive = no such curve, though single readings can be large; an effect the other way counts as inactive or inconclusive;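 also: the enzyme is Sfp with the accession as filed and its product quenches rhodamine fluorescence; potency is read from the fitted curve at half-maximal effect; 0% = enzyme reaction without inhibitor and -100% = no enzyme wells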
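Reaction rates are the 30-min fluorescence difference (ex 525, em 598 nm) in wells containing 15 nM Sfp, 5 uM rhodamine-CoA and 12.5 uM BHQ-2-YbbR at pH 7.6 with 10 mM MgCl2.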
NPSR antagonist: neuropeptide S receptor (human) antagonism, cAMP; Q6W5P4; CHO-NPSR cells, cAMP TR-FRET, antagonist mode; Potency, µM (highest dose often 38.3 µM), for the others: at the top dose activity change, negative = inhibition, actives largely listed as inhibitors; 220,000 compounds, 1% hits; AID 1461; active = well fitted curve in the direction sought with a large enough effect; inconclusive = small, poorly fitted or top-dose-only effect, or another doubt; inactive = no such curve, though single readings can be large; an effect the other way counts as inactive or inconclusive; also: potency is read from the fitted curve at half-maximal effect; nearly all actives have a fitted effect of over 50% in size
JMJD2E inh: blocks human JMJD2E demethylase activity. B2RXH2. JMJD2E catalytic domain, FDH-coupled NADH fluorescence (FDH is formaldehyde dehydrogenase). Potency, µM (titrated, usually from 57.1 µM), inactives show at the top dose activity change, negative = inhibition, usual class: inhibitors. 230,000 compounds, 1.6% hits. AID 2147;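 also: potency is read from the fitted curve at half-maximal effect; 0% = wells with enzyme and -100% = buffer wells without enzyme; nearly all actives have a fitted effect of over 50% in size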
Coupling enz: counter-screen for Giardia aldolase inhibitors: coupling enzyme system | coupling enzyme system counterscreen, AmpLite Red fluorescence | 290,000 compounds, 0.67% hits | activity change, negative = inhibition, % at 58.2 µM, hits read low; in the data active = activity change below about -30%
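Final compound at 57.5 uM, incubated 10 min at RT with coupling enzyme reagent (glyceraldehyde-3-phosphate), then 20 min with substrate and AmpLite Red detection. Fluorescence read at 525/598 nm; tests interference with the coupling assay, not aldolase inhibition.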
* = called active by the depositor; [ ] = remark or other dose. Unless noted, calls follow the shape of the dose curve; as a rule, active = well fitted inhibition curve with a large enough effect (not every such curve was filed as active); inconclusive = small, poorly fitted or top-dose-only effect, or another doubt; inactive = no such curve, though single readings can be large or run the other way. Unless noted, % is scaled to controls: 0 for no effect and ±100 for the full control effect.

How did COc1ccc(N2CCN(S(=O)(=O)c3cc4c(cc3C)NC(=O)CO4)CC2)cc1 do in these assays?
Sfp PPTase inh: -1%; Coupling enz: 1

How did c1ccc(-c2nc(-c3ccccn3)no2)cc1 do in these assays?
ALDH1A1 inh: 13%; RGS12 GoLoco inh: -1%; Sfp PPTase inh: -6%; NPSR antagonist: -24%[46.1 µM]; JMJD2E inh: 0%; Coupling enz: 1

Results for NC(=O)c1ccc(N2CCN(c3ccc(O)cc3)CC2)c([N+](=O)[O-])c1 ?
ALDH1A1 inh: 16µM*; RGS12 GoLoco inh: -8%; Sfp PPTase inh: 32µM*; NPSR antagonist: -1%; JMJD2E inh: -20%; Coupling enz: -9

Results for COc1cccc(/C=N/n2c(C3CCCCC3)n[nH]c2=S)c1OC ?
Sfp PPTase inh: -3%; Coupling enz: 0

Results for C/C(=N\Nc1cc(C)nc(-c2ccccc2O)n1)c1ccccc1 ?
ALDH1A1 inh: 2%; RGS12 GoLoco inh: 4%; Sfp PPTase inh: -3%; NPSR antagonist: -27%; JMJD2E inh: 4%; Coupling enz: -6

Results for FC(F)(F)c1ccccc1-c1nccc(NCc2cccs2)n1 ?
ALDH1A1 inh: inconclusive; RGS12 GoLoco inh: -5%; Sfp PPTase inh: -11%; Coupling enz: -4

Results for CCOc1ccc(N2C(=O)C(Cl)=C(Nc3ccccc3O)C2=O)cc1 ?
ALDH1A1 inh: 14µM*; RGS12 GoLoco inh: 76%; Sfp PPTase inh: 40µM*; NPSR antagonist: -22%[46.1 µM]; JMJD2E inh: -20%; Coupling enz: 0

Results for COc1cc(/C=N/n2c(-c3cc(C)[nH]n3)n[nH]c2=S)ccc1O ?
RGS12 GoLoco inh: 1%; Sfp PPTase inh: 50µM*; NPSR antagonist: 1%; JMJD2E inh: -12%; Coupling enz: 0

Results for CCOC(=O)c1c(-c2ccc(C)cc2)csc1NC(=O)CCN1CCOCC1 ?
ALDH1A1 inh: inconclusive; RGS12 GoLoco inh: -4%; Sfp PPTase inh: inconclusive; NPSR antagonist: 8%[46.1 µM]; JMJD2E inh: 32µM*; Coupling enz: 0

How did Cc1ccc(-c2csc(NC(=O)c3ccc(Br)cc3)c2C(=O)O)cc1 do in these assays?
Sfp PPTase inh: 17%; Coupling enz: -30*

How did CCOC(=O)CC1COCCN1C(=O)c1cc(COc2ccc(F)cc2Cl)on1 (stereo unspecified) do in these assays?
Sfp PPTase inh: -5%

Results for COc1cc(/C=C2\C(=O)N(CCC#N)N=C2C)ccc1OCC(=O)Nc1ccccc1 ?
ALDH1A1 inh: 13µM*; RGS12 GoLoco inh: -4%; Sfp PPTase inh: 7%; NPSR antagonist: -24%; JMJD2E inh: inconclusive; Coupling enz: 1

Results for CCCn1c(N)c(N(CCOC)C(=O)c2ccc([N+](=O)[O-])cc2Cl)c(=O)[nH]c1=O ?
Sfp PPTase inh: 2%; Coupling enz: -1

How did COc1ccc(N2C(=O)NC(=O)C2=O)cc1 do in these assays?
Sfp PPTase inh: 5%; Coupling enz: 3

Results for Cc1cccc(Nc2n[nH]c(=S)s2)c1C ?
ALDH1A1 inh: 3.5µM*; RGS12 GoLoco inh: 3%; Sfp PPTase inh: 20µM*; NPSR antagonist: -8%[46.1 µM]; JMJD2E inh: 13µM*; Coupling enz: 4

Results for Cc1cccc(C(=O)O/N=C(\c2ccccc2)c2cccnc2)c1 ?
ALDH1A1 inh: 16µM*; RGS12 GoLoco inh: 6%; Sfp PPTase inh: -11%; NPSR antagonist: 6%; JMJD2E inh: 4%; Coupling enz: 1

Results for COc1ccccc1N1CCN(C(=O)CSc2nnc(NC(=O)C(C)C)s2)CC1 ?
ALDH1A1 inh: 8.9µM*; RGS12 GoLoco inh: -9%; Sfp PPTase inh: 13%; NPSR antagonist: -7%; JMJD2E inh: inconclusive; Coupling enz: -1

What do the screens show for `COCCN(C(=O)Cc1cccs1)C(C(=O)NCc1ccc(OC)cc1)c1ccccc1` (stereo unspecified)?
ALDH1A1 inh: 25µM*; RGS12 GoLoco inh: 8%; Sfp PPTase inh: -5%; NPSR antagonist: 3%[46.1 µM]; JMJD2E inh: -1%; Coupling enz: 3

What do the screens show for `CCN1C(=O)[C@@H]2[C@H]3C(=CC[C@@H]2C1=O)C1(OCCCO1)[C@H]1O[C@@H]1[C@H]3O`?
ALDH1A1 inh: 1.8µM*; Sfp PPTase inh: inconclusive; Coupling enz: -27

What do the screens show for `Cc1ccc(OC(=O)CN2C(=O)c3ccccc3C2=O)cc1C`?
Sfp PPTase inh: 5%; Coupling enz: 3

How did CCOc1ccc(/C(O)=C2/C(=O)C(=O)N(CCCN3CCOCC3)C2c2ccc(C)cc2)cc1C (stereo unspecified) do in these assays?
Sfp PPTase inh: 9%; Coupling enz: 7

What do the screens show for `Cc1c(NC(=S)N/C(=N/S(=O)(=O)c2ccc(Cl)cc2)c2ccccc2)c(=O)n(-c2ccccc2)n1C`?
ALDH1A1 inh: 8.9µM*; RGS12 GoLoco inh: 77%; Sfp PPTase inh: 35µM*; NPSR antagonist: 5%; JMJD2E inh: 5%; Coupling enz: 0

How did CN1C(=O)C(CC(=O)Nc2ccc(Cl)cc2)N(Cc2ccco2)C1=S (stereo unspecified) do in these assays?
ALDH1A1 inh: inconclusive; RGS12 GoLoco inh: 6%; Sfp PPTase inh: 18µM*; NPSR antagonist: -35%; JMJD2E inh: -2%; Coupling enz: 0

Results for CCCCCCC(=O)N1C/C=C\C(c2ccc(OC)cc2)N(Cc2ccc(F)cc2)C(=O)C1Cc1ccccc1 (stereo unspecified) ?
Sfp PPTase inh: -10%; Coupling enz: 1

How did O=C(O)c1ccc(-n2nnnc2SCc2ccccc2)cc1 do in these assays?
ALDH1A1 inh: 2%; RGS12 GoLoco inh: 10%; Sfp PPTase inh: 1%; NPSR antagonist: 0%[46.1 µM]; JMJD2E inh: -5%; Coupling enz: 20

How did C=CCc1ccc(OC)c(OC)c1 do in these assays?
ALDH1A1 inh: inconclusive; RGS12 GoLoco inh: 2%; Sfp PPTase inh: 16%; Coupling enz: 1

What do the screens show for `CCOc1cc(/C=C2\SC(=Nc3ccccc3)N(c3ccccc3)C2=O)ccc1OCC(=O)O`?
ALDH1A1 inh: inconclusive; RGS12 GoLoco inh: 4%; Sfp PPTase inh: -17%; NPSR antagonist: -41%; JMJD2E inh: -3%; Coupling enz: 7

What do the screens show for `Cc1cccc(C(=O)Nc2nnc(SCC(=O)Nc3ccc4c(c3)oc3ccccc34)s2)c1`?
ALDH1A1 inh: -15%; RGS12 GoLoco inh: 7.9µM*; Sfp PPTase inh: 7%; NPSR antagonist: -34%; JMJD2E inh: -12%; Coupling enz: -2

Results for Cc1nnc(C)c2c(C)n(Cc3ccc4c(c3)OCO4)c(C)c12 ?
ALDH1A1 inh: -14%; RGS12 GoLoco inh: 17%; Sfp PPTase inh: -8%; NPSR antagonist: -25%[46.1 µM]; JMJD2E inh: 22µM*; Coupling enz: 2

How did CCCCCN1C(C)=CC(=C(C#N)C#N)C=C1C do in these assays?
ALDH1A1 inh: inconclusive; RGS12 GoLoco inh: 3%; Sfp PPTase inh: 14%; NPSR antagonist: -14%; JMJD2E inh: inconclusive; Coupling enz: 2

Results for C=CCn1c(C)nc2c(sc3nc4c(cc32)COC(C)(C)C4)c1=O ?
ALDH1A1 inh: inconclusive; RGS12 GoLoco inh: 23%; Sfp PPTase inh: -14%; NPSR antagonist: -3%; JMJD2E inh: inconclusive; Coupling enz: -6
